Among the data in PubChem BioAssay are composite z-score and z-score values, retold here.

Experiment [1] deals with XIP peptide (Xip251-270) binding. The experiment can be described thus: XIP fragment 251-270 binding compounds – biochemical, small-molecule microarray, fluorescence 635/667 nm, 0.1 µg/mL protein, primary screen (AID 1182). The settings on record: fluorescent protein binding, 635 nm, higher = more signal, called active from +8 up or from −8 down.
The test system of another experiment is XIP peptide (Xip251-270). Nature of the experiment: compounds binding XIP fragment 251-270 – biochemical, small-molecule microarray, fluorescence 635/667 nm, 0.5 µg/mL protein, primary screen (AID 1183). Particulars: fluorescence 635 nm, higher = more signal.
Experiment [2] in a line: blood-stage malaria parasite viability loss – strain 3D7, DAPI fluorescence, 100 nL, primary screen (AID 1184).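 Also: parasites grown inside human red blood cells in medium with human serum.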 Particulars: P. falciparum 3D7 growth, 3 d, higher = more signal.
The target of experiment [3] is Homeobox protein Hox-A13 (Mus musculus) (UniProt Q62424). Nature of the experiment: disruptors of Hoxa13 oligonucleotide interaction – biochemical, fluorescence polarization, labeled oligonucleotide, primary screen (AID 1185). The settings on record: Hoxa13:DNA binding, 15 min, higher = more signal, called active from +8 up or from −8 down. (In fluorescence polarisation assays a small probe gives low polarisation when free and higher when bound to something large.)

Activity calls are given as the source filed them.

Chain of Homeobox protein Hox-A13 (Mus musculus) (Q62424 whole entry, looked up): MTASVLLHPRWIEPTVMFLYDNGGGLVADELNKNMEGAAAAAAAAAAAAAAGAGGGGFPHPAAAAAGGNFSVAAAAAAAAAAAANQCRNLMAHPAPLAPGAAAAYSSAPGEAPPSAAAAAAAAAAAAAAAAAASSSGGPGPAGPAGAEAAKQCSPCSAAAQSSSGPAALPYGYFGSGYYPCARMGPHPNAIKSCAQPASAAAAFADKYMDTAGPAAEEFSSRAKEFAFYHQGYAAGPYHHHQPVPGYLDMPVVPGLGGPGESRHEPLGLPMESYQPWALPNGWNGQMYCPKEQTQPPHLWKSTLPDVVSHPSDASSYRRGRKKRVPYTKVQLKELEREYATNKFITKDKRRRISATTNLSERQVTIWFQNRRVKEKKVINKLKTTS

Turning to `O=C1CCCC=C1C(O)CCOC(c1ccccc1)(c1ccccc1)c1ccccc1` (stereo not drawn), the composite z-score was -0.0848 (inactive) in experiment [1] and -0.364 in the experiment on XIP peptide (Xip251-270). The z-score in experiment [2] was -1.1; in experiment [3], -4.61 (inactive).

Take `C[C@@H](c1ccccc1)N1C(=O)[C@H]2[C@H]3[C@H](O)[C@H](O)CC(=NO[C@@H]4O[C@H](CO)[C@@H](O)[C@H](O)[C@H]4O)[C@@H]3CC[C@H]2C1=O`: the composite z-score in experiment [1] was -0.0769 (inactive); with XIP peptide (Xip251-270) it was 0.438. In addition, the results for the z-score in experiment [2] and in experiment [3] were -2.33 and 0.174 (inactive), respectively.

`CC(C)[C@@H](OCc1ccccc1)[C@H](C)C=NOC[C@@H](O)COCc1ccco1`: the values for the composite z-score (in experiment [1]; with XIP peptide (Xip251-270)) were -0.0277 (inactive) and -0.273, respectively. The values for the z-score in experiment [2] and in experiment [3] were 1.4 and -2.74 (inactive), respectively.

As for `COC(=O)[C@H](C)NC(=O)CCC1CC(OC(=O)NCc2ccc3c(c2)OCO3)CC2(CCCC(COC(=O)NCCc3ccccc3OC)O2)O1` (stereo partly drawn), the composite z-score was 0.516 (inactive) in experiment [1] and 0.588 in the experiment with XIP peptide (Xip251-270). In addition, the results for the z-score in experiment [2] and in experiment [3] were -0.143 and -6.43 (inactive), respectively.

As to `C[n+]1ccc(-c2ccc(CO)cc2)cc1`, the composite z-score in experiment [1] is 0.725 (inactive); in the experiment with XIP peptide (Xip251-270), -0.227. For the same compound, the z-score in experiment [2] was 1.09; in experiment [3], -2.76 (inactive).

Consider `CCOC(=O)[C@H](Cc1ccccc1)NC(=O)CCC1CC(OC(=O)NCCc2ccc(F)cc2)CC2(CCCC(COC(=O)NCc3ccccc3)O2)O1` (stereo partly drawn), for which the composite z-score is 0.501 (inactive) in experiment [1] and 0.283 with XIP peptide (Xip251-270). Further, the z-score in experiment [2] was -1.64; in experiment [3], -2.25 (inactive).

Regarding `COC(=O)CC=C[C@@H](C)[C@@H](C=NO[C@H](C)c1cn([C@H](CO)Cc2ccccc2)nn1)NS(=O)(=O)c1ccc(C)cc1`, the composite z-score in experiment [1] was -0.418 (inactive); in the experiment on XIP peptide (Xip251-270), 0.126. In addition, the z-score in experiment [2] is 0.346; in experiment [3], -6.42 (inactive).

Turning to `Cn1c(=O)n2n(c1=O)[C@H]1[C@H](O)[C@@H]3O[C@@H]3C(=NOCc3ccccc3)[C@H]1CC2`, the composite z-score in experiment [1] is 0.899 (inactive); with XIP peptide (Xip251-270), 0.382. Moreover, the z-score is 0.769 in experiment [2] and -2.35 (inactive) in experiment [3].

Turning to `CCOC(=O)[C@H](Cc1ccccc1)NC(=O)CCC1CC(OC(=O)NCCc2ccc(F)cc2)CC2(CCCC(COC(=O)NCCCN3CCCC3=O)O2)O1` (stereo partly drawn), the composite z-score in experiment [1] was 0.414 (inactive); in the experiment on XIP peptide (Xip251-270), 0.701. For the same compound, the z-score was -1.6 in experiment [2] and -2.25 (inactive) in experiment [3].

`CCOC(=O)[C@H](CC(C)C)NC(=O)CCC1CC(OC(=O)NCCc2ccc(F)cc2)CC2(CCCC(COC(=O)NCCc3ccc(Cl)cc3)O2)O1` (stereo partly drawn): the composite z-score in experiment [1] is 1.08 (inactive); in the experiment on XIP peptide (Xip251-270) it was 0.571. Further, the z-score is -1.9 in experiment [2] and -6.52 (inactive) in experiment [3].

On to `CCOC(=O)NN=C1C[C@@H](O)[C@@H](O)[C@@H]2[C@@H]3C(=O)N(Cc4ccc5c(c4)OCO5)C(=O)[C@@H]3CC[C@H]12`, for which the composite z-score in experiment [1] is 2.21 (inactive); in the experiment on XIP peptide (Xip251-270) it was -0.437. The figures for the z-score in experiment [2] and in experiment [3] were -0.948 and -0.227 (inactive), respectively.

With `C[C@H](ON=C1[C@H]2CCn3c(=O)n(-c4ccccc4)c(=O)n3[C@H]2[C@H](O)[C@@H]2O[C@H]12)c1cn([C@H](CO)Cc2ccccc2)nn1`, the composite z-score in experiment [1] was 2.76 (inactive); in the experiment with XIP peptide (Xip251-270), 0.238. Further, the z-score in experiment [2] is 0.0242; in experiment [3], -3.02 (inactive).
